# Reference: PubChem BioAssay AID1159580 (chemical genetic matrix, 2015)
# Out of some 5,500 compounds screened, about 2,000 (36%) were called active. About 18% were inconclusive and are not listed. The list shows a part of the results. Values without a mark were called inactive. Cut-off read from the data, not from the text of the source: active = normalized growth mostly below about 0.91 (no sharp cut-off); inconclusive = no clear call, values can overlap the other calls; inactive = mostly above about 0.92.
# Test: chemical genetic growth profiling, strain panel (AID 1159580);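 note: tested at 20 µM; growth read once vehicle control cultures reached saturation at 30 °C; 1 = growth at the plate median or of vehicle wells; lower values mean less growth of the strain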
# Details: growth OD
# [1] = S. cerevisiae deletion strains, locus YAL013W, strain DEP1, active compounds read low
# [2] = S. cerevisiae deletion strains, locus YBR229C, strain ROT2, active compounds read low
# [3] = S. cerevisiae deletion strains, locus YDL101C, strain DUN1, active compounds read low
# [4] = S. cerevisiae deletion strains, locus YDR150W, strain NUM1, active compounds read low
# [5] = S. cerevisiae deletion strains, locus YEL061C, strain CIN8, active compounds read low
# [6] = S. cerevisiae deletion strains, locus YGR078C, strain PAC10, active compounds read low
# [7] = S. cerevisiae deletion strains, locus YHR030C, strain SLT2, active compounds read low
# [8] = S. cerevisiae deletion strains, locus YJR043C, strain POL32, active compounds read low
# [9] = S. cerevisiae deletion strains, locus YJR075W, strain HOC1, active compounds read low
# [10] = S. cerevisiae deletion strains, locus YKL190W, strain CNB1, active compounds read low
# [11] = S. cerevisiae deletion strains, locus YLR039C, strain RIC1, active compounds read low
# [12] = S. cerevisiae deletion strains, locus YLR262C, strain YPT6, active compounds read low
# [13] = S. cerevisiae deletion strains, locus YMR263W, strain SAP30, active compounds read low
# [14] = S. cerevisiae deletion strains, locus YNL128W, strain TEP1, active compounds read low
# [15] = S. cerevisiae deletion strains, locus YNL153C, strain GIM3, active compounds read low
# [16] = S. cerevisiae deletion strains, locus YNL322C, strain KRE1, active compounds read low
# [17] = S. cerevisiae deletion strains, locus YPL055C, strain LGE1, active compounds read low
# [18] = S. cerevisiae deletion strains, locus YPL241C, strain CIN2, active compounds read low
structure (smiles),measurement,setting,value
COC(=O)c1c(Cl)c(Cl)c(C(=O)OC)c(Cl)c1Cl,normalized growth,[1],0.991
same,normalized growth,"S. cerevisiae deletion strains, locus YBR021W, strain FUR4, active compounds read low",0.972
same,normalized growth,[2],1
same,normalized growth,"S. cerevisiae deletion strains, locus YCL029C, strain bik1, active compounds read low",1.01
same,normalized growth,"S. cerevisiae deletion strains, locus YDL035C, strain GPR1, active compounds read low",1.01
same,normalized growth,"S. cerevisiae deletion strains, locus YDL074C, strain BRE1, active compounds read low",0.927
same,normalized growth,[3],0.978
same,normalized growth,"S. cerevisiae deletion strains, locus YDL134C, strain PPH21, active compounds read low",0.998
same,normalized growth,"S. cerevisiae deletion strains, locus YDL185W, strain tfp1, active compounds read low",1.01
same,normalized growth,"S. cerevisiae deletion strains, locus YDL192W, strain arf1, active compounds read low",1
same,normalized growth,"S. cerevisiae deletion strains, locus YDR101C, strain arx1, active compounds read low",0.995
same,normalized growth,[4],1
same,normalized growth,"S. cerevisiae deletion strains, locus YDR162C, strain NBP2, active compounds read low",0.997
same,normalized growth,"S. cerevisiae deletion strains, locus YDR318W, strain mcm21, active compounds read low",1
same,normalized growth,"S. cerevisiae deletion strains, locus YDR388W, active compounds read low",1
same,normalized growth,"S. cerevisiae deletion strains, locus YDR502C, strain sam2, active compounds read low",0.999
same,normalized growth,[5],0.999
same,normalized growth,"S. cerevisiae deletion strains, locus YER110C, active compounds read low",1
same,normalized growth,"S. cerevisiae deletion strains, locus YER155C, strain BEM2, active compounds read low",0.984
same,normalized growth,"S. cerevisiae deletion strains, locus YER167W, strain BCK2, active compounds read low",0.998
same,normalized growth,"S. cerevisiae deletion strains, locus YGL078C, strain dbp3, active compounds read low",1.01
same,normalized growth,"S. cerevisiae deletion strains, locus YGL086W, strain mad1, active compounds read low",0.998
same,normalized growth,"S. cerevisiae deletion strains, locus YGL248W, strain PDE1, active compounds read low",1.01
same,normalized growth,[6],0.987
same,normalized growth,"S. cerevisiae deletion strains, locus YGR135W, strain pre9, active compounds read low",0.994
same,normalized growth,"S. cerevisiae deletion strains, locus YGR229C, strain SMI1, active compounds read low",0.988
same,normalized growth,"S. cerevisiae deletion strains, locus YGR252W, strain gcn5, active compounds read low",0.944
same,normalized growth,[7],0.971
same,normalized growth,"S. cerevisiae deletion strains, locus YHR079C, strain IRE1 (second series), active compounds read low",1
same,normalized growth,"S. cerevisiae deletion strains, locus YHR094C, strain hxt1, active compounds read low",1
same,normalized growth,"S. cerevisiae deletion strains, locus YHR129C, strain ARP1, active compounds read low",0.996
same,normalized growth,"S. cerevisiae deletion strains, locus YHR200W, strain rpn10, active compounds read low",1
same,normalized growth,"S. cerevisiae deletion strains, locus YIL066C, strain RNR3, active compounds read low",0.984
same,normalized growth,"S. cerevisiae deletion strains, locus YIL073C, strain SPO22, active compounds read low",1.03
same,normalized growth,"S. cerevisiae deletion strains, locus YIL125W, strain kgd1, active compounds read low",0.994
same,normalized growth,"S. cerevisiae deletion strains, locus YIR030C, strain dcg1, active compounds read low",1.01
same,normalized growth,"S. cerevisiae deletion strains, locus YJL095W, strain BCK1, active compounds read low",0.962
same,normalized growth,"S. cerevisiae deletion strains, locus YJL134W, strain LCB3, active compounds read low",1
same,normalized growth,"S. cerevisiae deletion strains, locus YJL168C, strain set2, active compounds read low",1
same,normalized growth,"S. cerevisiae deletion strains, locus YJL187C, strain SWE1 (second series), active compounds read low",1.01
same,normalized growth,[8],0.969
same,normalized growth,[9],0.978
same,normalized growth,"S. cerevisiae deletion strains, locus YKL009W, strain mrt4, active compounds read low",0.987
same,normalized growth,"S. cerevisiae deletion strains, locus YKL068W, active compounds read low",0.996
same,normalized growth,"S. cerevisiae deletion strains, locus YKL085W, strain MDH1 (second series), active compounds read low",0.995
same,normalized growth,"S. cerevisiae deletion strains, locus YKL085W, strain MDH1, active compounds read low",0.995
same,normalized growth,[10],0.998
same,normalized growth,"S. cerevisiae deletion strains, locus YKR001C, strain vps1, active compounds read low",1.03
same,normalized growth,[11],1.24
same,normalized growth,"S. cerevisiae deletion strains, locus YLR058C, strain SHM2, active compounds read low",1
same,normalized growth,"S. cerevisiae deletion strains, locus YLR102C, strain apc9, active compounds read low",1.01
same,normalized growth,[12],1.18
same,normalized growth,"S. cerevisiae deletion strains, locus YLR268W, strain sec22, active compounds read low",0.992
same,normalized growth,"S. cerevisiae deletion strains, locus YLR330W, strain CHS5, active compounds read low",1
same,normalized growth,"S. cerevisiae deletion strains, locus YLR342W, strain FKS1 (second series), active compounds read low",1.01
same,normalized growth,"S. cerevisiae deletion strains, locus YLR371W, strain rom2, active compounds read low",1.01
same,normalized growth,"S. cerevisiae deletion strains, locus YLR418C, strain cdc73, active compounds read low",0.929
same,normalized growth,"S. cerevisiae deletion strains, locus YML016C, strain PPZ1, active compounds read low",0.993
same,normalized growth,"S. cerevisiae deletion strains, locus YML032C, strain rad52, active compounds read low",1.01
same,normalized growth,"S. cerevisiae deletion strains, locus YML124C, strain tub3, active compounds read low",1.01
same,normalized growth,"S. cerevisiae deletion strains, locus YMR078C, strain ctf18, active compounds read low",1.01
same,normalized growth,"S. cerevisiae deletion strains, locus YMR223W, strain ubp8, active compounds read low",1
same,normalized growth,[13],0.987
same,normalized growth,"S. cerevisiae deletion strains, locus YMR307W, strain GAS1, active compounds read low",0.972
same,normalized growth,"S. cerevisiae deletion strains, locus YNL067W, strain RPL9B, active compounds read low",0.985
same,normalized growth,[14],1
same,normalized growth,[15],1
same,normalized growth,"S. cerevisiae deletion strains, locus YNL233W, strain BNI4, active compounds read low",1.01
same,normalized growth,"S. cerevisiae deletion strains, locus YNL250W, strain rad50, active compounds read low",1.01
same,normalized growth,"S. cerevisiae deletion strains, locus YNL271C, strain bni1, active compounds read low",1.01
same,normalized growth,"S. cerevisiae deletion strains, locus YNL298W, strain CLA4, active compounds read low",0.997
same,normalized growth,"S. cerevisiae deletion strains, locus YNL307C, strain MCK1, active compounds read low",0.998
same,normalized growth,[16],0.994
same,normalized growth,"S. cerevisiae deletion strains, locus YNR052C, strain pop2, active compounds read low",1.02
same,normalized growth,"S. cerevisiae deletion strains, locus YOL006C, strain TOP1, active compounds read low",0.914
same,normalized growth,"S. cerevisiae deletion strains, locus YOL012C, strain htz1",0.967
same,normalized growth,"S. cerevisiae deletion strains, locus YOL147C, strain pex11, active compounds read low",1.01
same,normalized growth,"S. cerevisiae deletion strains, locus YOR061W, strain CKA2, active compounds read low",0.999
same,normalized growth,"S. cerevisiae deletion strains, locus YOR069W, strain VPS5, active compounds read low",1
same,normalized growth,"S. cerevisiae deletion strains, locus YOR136W, strain idh2, active compounds read low",1
same,normalized growth,"S. cerevisiae deletion strains, locus YOR144C, strain elg1, active compounds read low",1
same,normalized growth,"S. cerevisiae deletion strains, locus YOR184W, strain ser1, active compounds read low",0.989
same,normalized growth,"S. cerevisiae deletion strains, locus YOR316C, strain cot1, active compounds read low",1
same,normalized growth,[17],0.937
same,normalized growth,[18],0.99
same,normalized growth,"S. cerevisiae deletion strains, locus YPR119W, strain clb2, active compounds read low",1
same,normalized growth,"S. cerevisiae deletion strains, locus YPR141C, strain kar3, active compounds read low",1.01
same,normalized growth,"S. cerevisiae deletion strains, locus YPR163C, strain tif3, active compounds read low",1
same,normalized growth,"S. cerevisiae deletion strains, locus YPR167C, strain met16, active compounds read low",0.995
same,normalized growth,"S. cerevisiae deletion strains, strain wtn01, active compounds read low",0.998
same,normalized growth,"S. cerevisiae strains, strain wild type, active compounds read low",0.991
Cc1ccc(Oc2ccc(C)cc2)cc1,normalized growth,[1],0.993
same,normalized growth,[2],0.999
same,normalized growth,[3],1.01
same,normalized growth,[4],0.999
same,normalized growth,[5],0.976
same,normalized growth,[6],1
same,normalized growth,[7],0.663 (active)
same,normalized growth,"S. cerevisiae deletion strains, locus YHR087W, strain rtc3, active compounds read low",1.03
same,normalized growth,"S. cerevisiae deletion strains, locus YJL187C, strain SWE1, active compounds read low",0.993
same,normalized growth,[8],0.992
same,normalized growth,[9],1.01
same,normalized growth,[10],1
same,normalized growth,[11],0.897
same,normalized growth,"S. cerevisiae deletion strains, locus YLR058C, strain SHM2 (second series), active compounds read low",0.991
same,normalized growth,"S. cerevisiae deletion strains, locus YLR085C, strain ARP6, active compounds read low",0.864
same,normalized growth,[12],0.889
same,normalized growth,"S. cerevisiae deletion strains, locus YML094W, strain GIM5, active compounds read low",1.06
same,normalized growth,"S. cerevisiae deletion strains, locus YMR219W, strain ESC1, active compounds read low",1
same,normalized growth,[13],0.969
same,normalized growth,[14],0.995
same,normalized growth,[15],0.999
same,normalized growth,"S. cerevisiae deletion strains, locus YNL298W, strain CLA4 (second series), active compounds read low",0.96
same,normalized growth,[16],0.993
same,normalized growth,"S. cerevisiae deletion strains, locus YNR030W, strain Alg12, active compounds read low",0.962
same,normalized growth,[17],1.02
same,normalized growth,[18],0.936
same,normalized growth,"S. cerevisiae deletion strains, locus YPR135W, strain CTF4, active compounds read low",0.912
